In PubChem BioAssay AID1347385 (Zoeller Lab, School of Medicine, Boston University, 2020):
The whole screen tested about 20,000 compounds, of which about 85 (0.4%) were called active.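 Rule for the calls: active = cell survival signal 2 SD away from solvent-only control wells, confirmed on one or two retests; inactive = the rest.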 The sample as a whole holds a higher share of actives than the screen did.

Test: compounds reducing fatty acid uptake into lipids – ZR-82 cells, Enamine library, screen 3, primary screen (AID 1347385);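 note: 3 h compound exposure then viability read about one day after UV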
Conditions: ZR-82 CHO cells, pyrene fatty acid UV survival, CellTiter Blue, peroxisome-deficient CHO-K1 mutant line, plus DGAT-1, DGAT-2 and ACAT inhibitors; at 10 µM unless noted
For O=c1c(Cl)c(N2CCCC2)cnn1-c1ccccc1, the outcome was “inactive”. For CCOc1cc(C)c(S(=O)(=O)N2CCCC2)cc1C(C)C, the outcome was “inactive”. For Nc1nc(SCC(=O)NCCN2CCOCC2)nc2sc3c(c12)CCC3, the outcome was “inactive”. For COc1ccc(-c2noc(CSc3ncccn3)n2)cc1OC, the outcome was “inactive”. For O=C1CSC2=NCN(c3ccccc3)CN12, the outcome was “inactive”. For C#CCN=Cc1c(O)n(CCOC)c(=S)[nH]c1=O, the outcome was “inactive”. In the case of COC(=O)c1noc(C(=O)OC)c1O, the outcome is reported as “inactive”. For COC(CNc1ncnc2sc3c(c12)CCC3)OC, the outcome was “inactive”. With O=c1c(-c2cc3ccccc3o2)coc2ccccc12 the outcome was “inactive”. In the case of NC(=S)c1cccc(Br)c1, the outcome is reported as “inactive”. For OC(Cc1nc2ccccc2[nH]1)c1nc2ccccc2[nH]1 (stereo not drawn), the outcome was “inactive”. With Brc1ccc2nc(-n3nc4ccccc4n3)nc(-c3ccccc3)c2c1 the outcome was “inactive”. For CCOC(=O)c1c(-c2ccc(C)o2)csc1N=Cc1c(O)[nH]c(=S)[nH]c1=O, the outcome was “inactive”. For Cc1cc2ncn(Cc3ccc(C(C)C)cc3)c2cc1C, the outcome was “inactive”. With CC(=O)c1c(C)[nH]c(C(=O)OCC(=O)c2cc(C)n(CC3CCCO3)c2C)c1C (stereo not drawn) the outcome was “inactive”. In the case of CC(C)CNC(=O)NC(=O)C1CCCCC1, the outcome is reported as “inactive”. With CC(C)CN(C(=O)CSc1nncn1C)C1CCS(=O)(=O)C1 (stereo not drawn) the outcome was “inactive”. For COc1ccc(C2=CC(c3ccc(OC)cc3)n3nnnc3N2)cc1 (stereo not drawn), the outcome was “inactive”. With O=[N+]([O-])c1cc(S(=O)(=O)Nc2ccc(Cl)c(S(=O)(=O)N3CCOCC3)c2)ccc1Cl the outcome was “inactive”. For O=c1/c(=C/c2ccccc2I)sc2nc3ccccc3n12, the outcome was “inactive”. With C#CC(CC)(CC)NC(=O)CCc1nc2sc3c(c2c(=O)[nH]1)CCCC3 the outcome was “inactive”. With Cc1cc(C)nc(N/N=C/c2ccncc2)n1 the outcome was “inactive [setting not given]”. For O=C1C=CC(=O)N1c1ccc(Br)cc1, the outcome was “inactive”. With Nc1c(Cl)cc(NC(=S)Nc2ccc(SC(F)F)cc2)cc1Cl the outcome was “inactive”. In the case of CCCSc1nsc(N)n1, the outcome is reported as “inactive”. In the case of COc1cc(/C=N/OCc2ccc([N+](=O)[O-])cc2)ccc1OC(F)F, the outcome is reported as “inactive [setting not given]”. For Cc1nnc(NC(=O)NCC2(C)CC(NC(=O)Nc3nnc(C)s3)CC(C)(C)C2)s1 (stereo not drawn), the outcome was “inactive”. With O=C(NC(O)C(Cl)(Cl)Cl)C12CC3CC(CC(C3)C1)C2 (stereo not drawn) the outcome was “inactive”. With CCSc1nnc(SCC(=O)c2c(N)n(CC(C)C)c(=O)n(C)c2=O)s1 the outcome was “inactive”. For O=S(=O)(c1ccc(F)c(F)c1)N1CCN(c2ccc(O)cc2)CC1, the outcome was “inactive”. For CC(C)(C)C1CCC(C(=O)OCC(=O)c2ccc(Cl)s2)CC1 (stereo not drawn), the outcome was “inactive”. For Cn1cc(-c2nn(-c3ccccc3)cc2/C=N/NC(N)=S)c2ccccc21, the outcome was “inactive [setting not given]”. With O=[N+]([O-])/C(CN1CCOCC1)=C1/CCCN1 the outcome was “inactive”. For FC(F)(F)C(=NC1(C(Cl)(Cl)Cl)Oc2ccccc2O1)Nc1ccccn1, the outcome was “inactive”. For Cc1cc(C)c(C)c(S(=O)(=O)N(C)C2CCS(=O)(=O)C2)c1C (stereo not drawn), the outcome was “inactive”. In the case of COCCn1c(C)cc(C(=O)COC(=O)Cn2c(C)csc2=O)c1C, the outcome is reported as “inactive”. In the case of O=C(O)c1sc2cc(F)ccc2c1Cl, the outcome is reported as “inactive”. In the case of O=C1CN(Cc2csc(-c3cccs3)n2)CCN1, the outcome is reported as “inactive”. For C=CCNC(=S)NN=C1c2ccccc2-c2ccccc21, the outcome was “inactive”. With O=C(Nn1c(-c2cccs2)nc2sc3c(c2c1=O)CCCC3)c1cccs1 the outcome was “inactive”. In the case of CCOC(=O)c1sc2nc(C(C)Sc3ncnc4sc5c(c34)CCC5)[nH]c(=O)c2c1C (stereo not drawn), the outcome is reported as “inactive”. For CCOC(=O)C1=C(C)NC2=C(C(=O)CC(C)(C)C2)C1C (stereo not drawn), the outcome was “inactive”. For CC(N=C1NS(=O)(=O)c2ccccc21)C(=O)OC1CCOC1=O (stereo not drawn), the outcome was “inactive”. In the case of O=C1OCC(CO)(CO)N=C1NNc1ccc(I)cc1, the outcome is reported as “inactive”. For S=C1NC(c2ccccc2)=NCN1N(c1ccccc1)c1ccccc1, the outcome was “inactive”. In the case of O=S1(=O)N=C(N2CCC(c3nc4ccccc4o3)CC2)c2ccccc21, the outcome is reported as “inactive”. In the case of CC(Sc1nnc(-c2ccc(C(C)(C)C)cc2)o1)c1nnc(-c2ccc([N+](=O)[O-])cc2)o1 (stereo not drawn), the outcome is reported as “inactive”. In the case of COCCNC(=O)NC(=O)N(C1CCCCC1)S(C)(=O)=O, the outcome is reported as “inactive”. In the case of FC(F)(F)c1ccc(Oc2ccc(Cl)c3cccnc23)nc1, the outcome is reported as “inactive”. In the case of Cc1noc(C)c1S(=O)(=O)Nc1ccc(NS(=O)(=O)c2ccc3c(c2)OCCCO3)cc1, the outcome is reported as “inactive”. With C=CCn1c(SCc2c(C)noc2C)nc2sc3c(c2c1=O)CCC(C)C3 (stereo not drawn) the outcome was “inactive”. In the case of O=C(COC(=O)Cn1cc(C(F)(F)F)ccc1=O)NC(=O)NC1CCCC1, the outcome is reported as “inactive”. With O=C(C1CCCCC1)N1N=C2/C(=C/c3ccco3)CCCC2C1c1ccco1 (stereo not drawn) the outcome was “inactive”. For Nc1scc[n+]1Cc1cccc2cccnc12, the outcome was “inactive”. With C=CCOc1c(Cl)cc(S(=O)(=O)c2cc(Cl)c(O)c(Cl)c2)cc1Cl the outcome was “inactive”. For O=C(COC(=O)CCNC(=O)NC12CC3CC(CC(C3)C1)C2)NCC(F)(F)F, the outcome was “inactive”. For C=CCN(CC=C)CC(=O)Nc1sc2c(c1C(N)=O)CCCC2, the outcome was “inactive”. For NC1=NC(c2c(Cl)cccc2Cl)n2c(nc3ccccc32)N1 (stereo not drawn), the outcome was “inactive”. For CN(C(=O)COC(=O)CN1C(=O)NC2(CCCC2)C1=O)C1CCCCC1, the outcome was “inactive”. In the case of O=C1OC(c2ccccc2)=N/C1=C\c1ccc(C(F)(F)F)cc1, the outcome is reported as “inactive”. For Cc1nc2sc3c(c2c2nnnn12)CCCC3, the outcome was “inactive”. In the case of CC(C)(C)NC(=O)NC(=O)COC(=O)C1(C)CC1(Cl)Cl (stereo not drawn), the outcome is reported as “inactive”. In the case of CC(C)CC(NC(=O)NC1CCCCC1)C(=O)O (stereo not drawn), the outcome is reported as “inactive”. For O=S(=O)(c1cc(Br)ccc1Br)N1CCCc2ccccc21, the outcome was “inactive”. In the case of O=S1(=O)CCC(N(Cc2ccco2)S(=O)(=O)c2ccc(S(=O)(=O)N3CCCC3)cc2)C1 (stereo not drawn), the outcome is reported as “inactive”. For COc1ccc(C2=NN3C(C2)c2ccccc2OC32CCCC2)c(OC)c1 (stereo not drawn), the outcome was “inactive”. For O=c1cc(COc2cc(Cl)c(Cl)cc2Cl)nc2ccc(Br)cn12, the outcome was “inactive”. With CCCc1ccc(C2=C(C)SC3=NS(=O)(=O)CCN32)cc1 the outcome was “inactive”. With CC1CCN(C2=NS(=O)(=O)c3ccccc32)CC1 the outcome was “inactive”. For Cc1cc(NC(=O)COC(=O)C2=NNC(=O)CC2)no1, the outcome was “inactive”. In the case of c1ccc2c(c1)OCCOCCOCCOc1ccccc1OCCOCCO2, the outcome is reported as “inactive”. With CCOC(=O)Cc1n[nH]c(=S)n1C1CCCC1 the outcome was “inactive”. For Cc1cc(NC(=O)Cn2c(=O)/c(=C\c3ccc(C)s3)s/c2=C\C(=O)C(C)(C)C)no1, the outcome was “inactive”. With COc1ccc(OCCN2CCN(C(=N)N)CC2)cc1 the outcome was “inactive”. With S=C(N=P(c1ccccc1)(N1CCOCC1)N1CCOCC1)NCc1cn2ccccc2n1 the outcome was “inactive”. In the case of c1ccc(CCc2nc(-c3ccncc3)no2)cc1, the outcome is reported as “inactive”. With CN(C)/N=C/C=C1\CCC/C(=C\c2cc(Br)cs2)C1=O the outcome was “inactive [setting not given]”. For CCNc1n[nH]c(=S)s1, the outcome was “inactive”. In the case of S=c1n(CN2CCOCC2)nc(Cc2cccs2)n1C1CCCCC1, the outcome is reported as “inactive”. With COc1ccccc1OCCOCCOc1ccccc1OC the outcome was “inactive”. In the case of O=[N+]([O-])c1ccc(NN=C2C3CC4CC(C3)CC2C4)c(S(=O)(=O)Nc2ccc(Cl)cc2)c1, the outcome is reported as “inactive”. In the case of Nc1ccc([N+](=O)[O-])c(OC(F)F)c1, the outcome is reported as “inactive”. In the case of Fc1ccc(Cn2c3[n+](c4ccc(C(F)(F)F)cc42)CCCCC3)cc1, the outcome is reported as “inactive”. For COc1ccc(OC)c(C2CC(c3ccco3)=NN2S(C)(=O)=O)c1 (stereo not drawn), the outcome was “inactive”. In the case of C(=N\n1c(-c2ccco2)csc1=NC1CCCCC1)/c1ccccn1, the outcome is reported as “inactive [setting not given]”. In the case of Cc1cc(-c2csc(N)n2)c(C)c(C)c1C, the outcome is reported as “inactive”. With O=S1(=O)CCC(NC2CCCCC2)C1 (stereo not drawn) the outcome was “inactive”. In the case of O=C(NC1=NCCS1)C1CC2CCCC(C1)C2=O (stereo not drawn), the outcome is reported as “inactive”. With O=C(CSc1ncnc2sc3c(c12)CCC3)N1CCCCC1 the outcome was “inactive”. With C(=Nc1ccc2c(c1)OCO2)c1ccc2ncccc2c1 the outcome was “inactive”. For Cc1ccc(C)n1-n1c(C)nc2sc3c(c2c1=O)CCCC3, the outcome was “inactive”. In the case of COc1cc(NC(=S)Nc2ccc(SC(F)F)cc2)cc(OC)c1OC, the outcome is reported as “inactive”. With O=[N+]([O-])c1ccc(-n2nnc3ccccc32)c(Cl)c1 the outcome was “inactive”. In the case of Clc1cc(CSc2nnnn2C2CC2)cc2c1OCCO2, the outcome is reported as “inactive”. For COc1cc(S(=O)(=O)n2c([N+](=O)[O-])cnc2C)ccc1Br, the outcome was “inactive”. For CCN(CC)[P+](N)(c1nc2ccccc2n1C)N(CC)CC, the outcome was “inactive”. In the case of O=S1(=O)CCC(NS(=O)(=O)c2ccc(Cl)c(Cl)c2)C1 (stereo not drawn), the outcome is reported as “inactive”. In the case of FC(F)(F)C(=NCc1ccco1)NC1(C(Cl)(Cl)Cl)Oc2ccccc2O1, the outcome is reported as “inactive”. For Nc1c(C(=O)CSc2cc(F)ccc2F)c(=O)[nH]c(=O)n1C1CC1, the outcome was “inactive”. With COC(=O)C(C)N (stereo not drawn) the outcome was “inactive”. With Cc1sc2nc(-c3cccs3)nc(Sc3nnc(C4CC4)o3)c2c1C the outcome was “inactive”. For O=P1(Nc2cc(C(F)(F)F)ccc2Cl)C=C(c2ccccc2)OC(c2ccccc2)=C1, the outcome was “inactive”. In the case of CC1(C)CCCC(C)(C)N1Sc1ccccc1, the outcome is reported as “inactive”. For S=C(NCC1CCCO1)NNc1ncnc2sc3c(c12)CCCC3 (stereo not drawn), the outcome was “inactive”. In the case of O=[N+]([O-])c1cc(CN2CCOCC2)c2c(c1)OCOC2, the outcome is reported as “inactive”. In the case of O=C(Nc1ccccc1)NC(NC(=S)Nc1ccc(I)cc1)C(Cl)(Cl)Cl (stereo not drawn), the outcome is reported as “inactive”. For CC(C)(C)c1cnnn1-c1ccc([N+](=O)[O-])cc1, the outcome was “inactive”. In the case of Fc1ccc(-n2c(-c3ccc(Cl)cc3Cl)n[nH]c2=S)cc1Cl, the outcome is reported as “inactive”.
